# PMC4336329 (PLoS ONE, 2015)
# Hit rate of the full screen: of about 310,000 compounds, about 14,000 (4.5%) showed an effect of 50% or more. Effects have a minus sign here. The entries come from a sample that favours strong results as a whole.
# Biological target: human ether-à-go-go-related gene (hERG) potassium channel (human, UniProt Q12809)
# Test: primary screen, population patch clamp on CHO cells stably expressing hERG; higher = less effect of the substance
# 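Also: peak tail current of the secondary pulse compared with the same well before compound.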
# human ether-à-go-go-related gene (hERG) potassium channel, sequence (Q12809 whole entry, looked up): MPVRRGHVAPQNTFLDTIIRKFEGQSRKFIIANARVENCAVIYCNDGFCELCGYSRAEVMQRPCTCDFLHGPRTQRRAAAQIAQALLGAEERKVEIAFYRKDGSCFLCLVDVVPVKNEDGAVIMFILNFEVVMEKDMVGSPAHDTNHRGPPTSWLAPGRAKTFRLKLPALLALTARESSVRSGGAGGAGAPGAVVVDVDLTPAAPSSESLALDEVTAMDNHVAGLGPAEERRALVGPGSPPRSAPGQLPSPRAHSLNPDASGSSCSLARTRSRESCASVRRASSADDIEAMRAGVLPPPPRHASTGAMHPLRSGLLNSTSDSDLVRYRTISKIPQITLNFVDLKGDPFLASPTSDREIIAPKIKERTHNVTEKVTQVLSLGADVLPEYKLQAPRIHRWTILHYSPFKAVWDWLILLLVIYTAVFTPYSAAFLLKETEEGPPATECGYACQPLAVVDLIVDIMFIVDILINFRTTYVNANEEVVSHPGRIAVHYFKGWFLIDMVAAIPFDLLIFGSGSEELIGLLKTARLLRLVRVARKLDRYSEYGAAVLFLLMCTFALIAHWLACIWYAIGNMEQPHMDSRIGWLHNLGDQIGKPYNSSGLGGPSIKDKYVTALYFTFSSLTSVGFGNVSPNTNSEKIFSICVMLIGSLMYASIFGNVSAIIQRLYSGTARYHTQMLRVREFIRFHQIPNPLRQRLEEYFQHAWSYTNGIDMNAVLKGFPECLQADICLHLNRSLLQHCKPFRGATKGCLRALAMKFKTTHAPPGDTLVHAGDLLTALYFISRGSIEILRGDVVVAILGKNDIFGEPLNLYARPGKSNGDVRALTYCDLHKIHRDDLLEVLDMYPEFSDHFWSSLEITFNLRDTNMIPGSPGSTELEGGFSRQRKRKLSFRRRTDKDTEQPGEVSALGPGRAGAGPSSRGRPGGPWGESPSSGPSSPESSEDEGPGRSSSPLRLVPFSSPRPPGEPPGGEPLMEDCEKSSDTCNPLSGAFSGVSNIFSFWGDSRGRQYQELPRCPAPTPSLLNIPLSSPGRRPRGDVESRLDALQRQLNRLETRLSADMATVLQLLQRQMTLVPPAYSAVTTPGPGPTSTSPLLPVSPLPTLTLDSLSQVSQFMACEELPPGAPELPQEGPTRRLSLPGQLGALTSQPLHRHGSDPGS
row,Compound,"hERG current change (%, negative = inhibition) at 10uM [%]"
1,O=C(CN1C(=O)C2CCCCC2C1=O)Nc1ccc(OC(F)F)c(Cl)c1 (centres unmarked),-2.68
2,COc1ccccc1OCC(=O)NCCS(=O)(=O)N1CCN(c2ccc(F)cc2)CC1,-60.8
3,O=C(CNS(=O)(=O)c1ccccc1)NCC(=O)OCc1ccc(Br)cc1,-6.92
4,O=[N+]([O-])c1ccc2c(c1Nc1ccccc1Cl)=NC1(CCCCC1)N=2,3.29
5,COc1ccccc1NS(=O)(=O)c1cc(NC(=O)c2[nH]c(C)c(C(C)=O)c2C)ccc1N1CCOCC1,0.128
6,CC(=O)N1CCN(c2ccc(NC(=O)c3ccc([N+](=O)[O-])o3)cc2Cl)CC1,-50
7,Cc1cc(=O)n2nc(N3CCC(C(=O)NCc4cccc(Cl)c4)CC3)sc2n1,-43.7
8,CCCN1CCCc2ccccc21.Cl,7.61
9,O=C(NCc1ccncc1)c1cc(S(=O)(=O)N2CCOCC2)c(Cl)cc1Cl,-13.3
10,CCOC(=O)c1ccc(NC(=O)c2c(C)[nH]c(C(=O)OCC)c2C)cc1,-6.95
11,COc1ccc(C(=O)Nn2cnc3ccccc3c2=O)cc1[N+](=O)[O-],-4.64
12,Cc1ccc(C2(C)NC(=O)N(CC(=O)N3CCN(S(=O)(=O)c4cccs4)CC3)C2=O)cc1 (centres unmarked),-31.9
13,COc1cc(NC(=O)Cn2cnc(S(=O)(=O)N3CCCCC3)c2)cc(OC)c1OC,14.9
14,Cc1ccc(S(=O)(=O)N2CCN(c3ccccc3)CC2)cc1,13
15,Cc1n[nH]c(=S)n1-c1cccc(Cl)c1,19.7
16,COCCNC(=O)CN1CCC(NC(=O)Nc2ccccc2)CC1,-8.21
17,O=C1c2ccccc2C(=O)N1Cc1ccccc1F,13
18,COc1cccc(NC(=O)CSc2ccc3nnc(-c4cccnc4)n3n2)c1,-37.5
19,COc1ccc(C(=O)N/C(=C/c2cccs2)C(=O)NN)cc1OC,13.7
20,CO/N=C/c1cn(-c2ccc(Cl)cc2)nn1,-2.53

row,Compound,"hERG current change (%, negative = inhibition) at 10uM [%]"
1,COc1ccc(Oc2coc3cc(OC(=O)N4CCOCC4)ccc3c2=O)cc1,-25.3
2,COc1cccc(CN2CCN(C3CCN(c4ccccc4F)CC3)CC2CCO)c1 (centres unmarked),-74.9
3,Cc1ccc(NC(=O)CN2CCN(Cc3ccccc3)CC2)c(Br)c1.Cl,-72.5
4,CC1(C(=O)N2CCOCC2)CCCCC1,11.6
5,Cc1ccc(CNC(=O)CCN2C(=O)[C@@H]3Cc4ccccc4CN3C2=O)cc1,-40.5
6,CN1CCN(C(=O)c2sc(=S)n(-c3ccccc3)c2N)CC1,-10.2
7,O=C(Nc1ccnn1C1CCN(C(=O)c2ccc(Cl)cc2)CC1)C1CC1,-24.2
8,O=C(NCc1cccc(C(F)(F)F)c1)C1CCCN(c2ncccn2)C1 (centres unmarked),-37.1
9,O=C(NCc1ccc2c(c1)OCO2)c1ccc(CN2CCc3ccccc3C2)cc1,-52.5
10,COc1ccc(-n2cc(-c3ccccc3)c3c(NN4CCOCC4)ncnc32)cc1,-40.6
11,CCCOP(=O)(c1ccc(N(C)C)cc1)C(O)c1ccc(Cl)cc1Cl (centres unmarked),-54.9
12,CSc1ccc(C#N)cc1NC(=O)c1ccccc1,-36.5
13,COc1ccc(NC(=O)COc2coc(CN3c4ccccc4CC3C)cc2=O)cc1 (centres unmarked),5.06
14,COc1ccc(/C=N/NC(=O)CC(=O)NCc2cccnc2)c(OC)c1,4.71
15,CCC(C)NCCCOc1ccc([N+](=O)[O-])cc1.O=C(O)C(=O)O (centres unmarked),-74.7
16,O=C(COc1cccc(Cl)c1)Nc1ccc2c(c1)CCC2,-3.73
17,N#C/C(C(N)=O)=C1/CCc2ccccc2N1,-9.51
18,Cc1ccc(OCCCCn2ccnc2)c([N+](=O)[O-])c1,-51.5
19,CC(Oc1ccccc1F)C(=O)NC1CCS(=O)(=O)C1 (centres unmarked),11
20,COc1ccc(/C=N\NC(=O)CNC(=O)C2COc3ccccc3O2)cc1[N+](=O)[O-] (centres unmarked),-73.8

row,Compound,"hERG current change (%, negative = inhibition) at 10uM [%]"
1,Cc1ccc2nsnc2c1S(=O)(=O)N1CCN(C(=O)C2CCCO2)CC1 (centres unmarked),2.61
2,Cc1ccc(NC(=O)C2CCCN(c3ncccn3)C2)cc1F (centres unmarked),-0.00042
3,O=C(Nc1ccncc1)c1cc(S(=O)(=O)N2CCCCC2)ccc1Cl,-56.2
4,CCc1ccc2[nH]c(=O)c(CN(CCN(C)C)C(=O)Nc3ccccc3OC)cc2c1,-64.7
5,COc1ccc(CN2CCC(n3nccc3NC(=O)C3CC3)CC2)cc1O,-58.8
6,O=C(CCCCCN1C(=O)[C@@H]2Cc3ccccc3CN2C1=O)Nc1cccc(F)c1,-67.9
7,CNC(=O)n1cc(C)c(-c2cccs2)n1,5.15
8,COc1ccccc1-c1coc2c(CN3CCCCC3C)c(O)ccc2c1=O (centres unmarked),6.44
9,CCC(C(=O)NCc1ccco1)n1nc(C)c2c(C)n(-c3ccccc3)nc2c1=O (centres unmarked),-8.91
10,CCNC(=O)NC(=O)COC(=O)c1ccccc1SCC(=O)NC(=O)NCC,3.64
11,Cc1ccc(S(=O)(=O)N2C(=O)CCC2C(=O)Nn2cnnc2)cc1 (centres unmarked),5.62
12,O=[N+]([O-])c1cccc2c(N3CCOCC3)ccnc12,-17.6
13,Fc1ccccc1CSc1nnc(-c2cnccn2)n1Cc1ccco1,-11.2
14,Cc1ccc(S(=O)(=O)N2CCOCC2)cc1NC(=O)COC(=O)CCn1c(C)csc1=O,2.85
15,C=CCN(c1ccccc1)S(=O)(=O)c1cccc(C(=O)NCC(c2ccccc2OC)N2CCCC2)c1 (centres unmarked),-70.5
16,COCCN(C(=O)CCC(=O)Nc1cc(C)on1)C(C(=O)NC1CCCC1)c1ccccc1C (centres unmarked),14.7
17,CCOC(=O)c1ccccc1NC(=O)c1ccc2c(=O)n3c(nc2c1)CCCCC3,-41.3
18,CC1CCN(S(=O)(=O)c2ccc3[nH]c(=O)[nH]c3c2)CC1,-3.58
19,COc1ccccc1OCCCCCCN1CCOCC1.O=C(O)C(=O)O,0.0271
